Data taken from the supplement of paper PMC9023506.
Counter-ions that a name gives are not always drawn.

The compounds below were run on Danio rerio larvae (5 dpf) (assay: optomotor response to blue moving lines, difference vs DMSO (percentage points (treated minus DMSO)); higher = more of the behaviour than the DMSO vehicle control). Conditions: 10 µM; exposure time: 3 h pre-incubation + 3 h imaging.
Method: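 5-dpf wild-type zebrafish larvae were imaged in 96-well plates. They were treated with 190 Tocris FDA-approved drugs at 10 µM (1 µl/ml DMSO) for 3 h before and 3 h during imaging at 28.5 °C, 48 larvae per drug. Automated image analysis gave % time moving and optomotor responses. Values are drug group mean minus DMSO vehicle mean (n=844), in percentage points, for 10 behaviours.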

SMILES | optomotor response to blue moving lines
Nc1ccn([C@@H]2O[C@H](CO)[C@@H](O)C2(F)F)c(=O)n1 [Gemcitabine hydrochloride] | 3.79
CC(=O)Nc1ccc(O)cc1 [Acetaminophen] | 5.11
CN1CCC[C@@H]1Cc1c[nH]c2ccc(CCS(=O)(=O)c3ccccc3)cc12 [Eletriptan hydrobromide] | 5.86
Cn1nnc2c(C(N)=O)ncn2c1=O [Temozolomide] | 3.81
CN(CCOc1ccc(CC2SC(=O)NC2=O)cc1)c1ccccn1 (stereo not given) [Rosiglitazone] | -12.4
CC1=Nc2ccc(Cl)cc2S(=O)(=O)N1 [Diazoxide] | 0.0367
CCCc1nc2c(C)cc(-c3nc4ccccc4n3C)cc2n1Cc1ccc(-c2ccccc2C(=O)O)cc1 [Telmisartan] | 8.47
CC(C)COCC(CN(Cc1ccccc1)c1ccccc1)N1CCCC1 (stereo not given) [Bepridil hydrochloride] | 7.44
CCOC(=O)C1=C(COCCN)NC(C)=C(C(=O)OC)C1c1ccccc1Cl (stereo not given) [Amlodipine besylate] | 6.74
C#CCN[C@@H]1CCc2ccccc21 [Rasagiline mesylate] | 15.8
COc1cc2nc(N3CCN(C(=O)C4COc5ccccc5O4)CC3)nc(N)c2cc1OC (stereo not given) [Doxazosin mesylate] | -6.52
CN(CCOc1ccc(NS(C)(=O)=O)cc1)CCc1ccc(NS(C)(=O)=O)cc1 [Dofetilide] | -7.25
Cc1c(-c2ccc(O)cc2)n(Cc2ccc(OCCN3CCCCCC3)cc2)c2ccc(O)cc12 [Bazedoxifene acetate] | 1.43
Cc1nnc(C(C)C)n1C1C[C@H]2CC[C@@H](C1)N2CC[C@H](NC(=O)C1CCC(F)(F)CC1)c1ccccc1 (stereo in doubt) [Maraviroc] | -0.85
COc1cccc2c1C(=O)c1c(O)c3c(c(O)c1C2=O)C[C@@](O)(C(=O)CO)C[C@@H]3O[C@H]1C[C@H](N)[C@H](O)[C@H](C)O1 [Doxorubicin hydrochloride] | 3.86
NS(=O)(=O)c1cc(C(=O)O)c(NCc2ccco2)cc1Cl [Furosemide] | 6.22
NC(=O)N1c2ccccc2C=Cc2ccccc21 [Carbamazepine] | 12.9
CC(=O)Oc1ccccc1C(=O)O [Aspirin] | 2.57
O=C(O)CCCc1ccccc1 [Sodium 4-Phenylbutyrate] | 3.11
Nc1cccc2c1CN(C1CCC(=O)NC1=O)C2=O (stereo not given) [Lenalidomide] | 3.02

SMILES | optomotor response to blue moving lines
Cc1ccc(O)c([C@H](CCN(C(C)C)C(C)C)c2ccccc2)c1 [Tolterodine L-tartrate] | 7.18
CC(C)c1nc(CN(C)C(=O)N[C@H](C(=O)N[C@@H](Cc2ccccc2)C[C@H](O)[C@H](Cc2ccccc2)NC(=O)OCc2cncs2)C(C)C)cs1 [Ritonavir] | -11.8
CNS(=O)(=O)Cc1ccc2[nH]cc(CCN(C)C)c2c1 [Sumatriptan succinate] | -3.13
N#C[C@@H]1C[C@@H]2C[C@@H]2N1C(=O)[C@@H](N)C12CC3CC(CC(O)(C3)C1)C2 [Saxagliptin hydrochloride] | -7.01
CCCCC1=NC2(CCCC2)C(=O)N1Cc1ccc(-c2ccccc2-c2nnn[nH]2)cc1 [Irbesartan] | -14
C/C(O)=C(\C#N)C(=O)Nc1ccc(C(F)(F)F)cc1 [Teriflunomide] | -8.25
CCCCCCCN(CC)CCCC(O)c1ccc(NS(C)(=O)=O)cc1 (stereo not given) [Ibutilide hemifumarate] | 12.1
C=C1[C@H](CO)[C@@H](O)C[C@@H]1n1cnc2c(=O)[nH]c(N)nc21 [Entecavir] | 11.4
CS(=O)(=O)CCNCc1ccc(-c2ccc3ncnc(Nc4ccc(OCc5cccc(F)c5)c(Cl)c4)c3c2)o1 [Lapatinib] | 6.39
COc1cc(Nc2c(C#N)cnc3cc(OCCCN4CCN(C)CC4)c(OC)cc23)c(Cl)cc1Cl [Bosutinib] | -9.89
CCCC1O[C@@H]2C[C@H]3[C@@H]4CCC5=CC(=O)C=C[C@]5(C)[C@H]4[C@@H](O)C[C@]3(C)[C@]2(C(=O)CO)O1 (stereo not given in full) [Budesonide] | 2.29
Nc1ncn([C@@H]2O[C@H](CO)[C@@H](O)[C@H]2O)c(=O)n1 [5-Azacytidine] | 8.76
CC(C)CN(C[C@@H](O)[C@H](Cc1ccccc1)NC(=O)O[C@H]1CO[C@H]2OCC[C@H]21)S(=O)(=O)c1ccc(N)cc1 [Darunavir] | 8.12
C[C@@H](O[C@H]1OCCN(Cc2n[nH]c(=O)[nH]2)[C@H]1c1ccc(F)cc1)c1cc(C(F)(F)F)cc(C(F)(F)F)c1 [Aprepitant] | 4.96
CCN(Cc1ccncc1)C(=O)C(CO)c1ccccc1 (stereo not given) [Tropicamide] | 0.00192
CN(C)CCc1c[nH]c2ccc(C[C@H]3COC(=O)N3)cc12 [Zolmitriptan] | 9.9
COc1ccccc1OCCNCC(O)COc1cccc2[nH]c3ccccc3c12 (stereo not given) [Carvedilol] | -0.112
Nc1cc(N2CCCCC2)nc(N)[n+]1[O-] [Minoxidil] | -6.76
COc1cc2ncnc(Nc3ccc(F)c(Cl)c3)c2cc1OCCCN1CCOCC1 [Iressa] | 5.63
COc1c(C)c2c(c(O)c1C/C=C(\C)CCC(=O)O)C(=O)OC2 [Mycophenolic acid] | 7
